# Data reported in PubChem BioAssay (NCATS).
# Results filed as inconclusive are left out. A number with no mark means an inactive call. Activity calls are given as the source filed them. The call rests on the fitted dose curve; in most records, active means well fitted curve in the direction sought with a large enough effect; inconclusive means small, poorly fitted or top-dose-only effect, or another doubt; inactive means no such curve, though single readings can be large; an effect the other way counts as inactive or inconclusive.
# Experiments:
# [1] = P-glycoprotein substrates identified in KB-8-5-11 adenocarcinoma cell line, qHTS therapeutic library screen (AID 1346987); further: nearly all actives have a fitted effect of over 65% in size; on activity change, negative = cytotoxicity: series mostly up to about 44 µM; on the % scale 0 is the no-effect control and ±100 the full control effect
# Procedure, shortened: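 KB-8-5-11, a colchicine-selected P-gp-overexpressing KB-3-1 subline, was grown without colchicine for the assay. Cells were seeded at 500 cells/well, dosed in concentration-response and incubated 72 h at 37 degree C, 5% CO2. Viability was read by CellTiter-Glo luminescence.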
# [2] = qHTS of pediatric cancer cell lines to identify multiple opportunities for drug repurposing: Primary screen for A673 cells (AID 1347092); further: nearly all actives have a fitted effect of over 45% in size
# Procedure, shortened: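 A673 cells (500-1,000 cells/well in growth media) were pre-incubated 5 h at 37 degrees C, then exposed to compounds for 48 h. Viability was read as CellTiter-Glo luminescence; concentration-response curves came directly from the primary screen.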
# [3] = qHTS of pediatric cancer cell lines to identify multiple opportunities for drug repurposing: Primary screen for SK-N-MC cells (AID 1347093)
# Procedure, shortened: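 Metabolically active cells were quantified by ATP-dependent luminescence (CellTiter-Glo, 15 min at room temperature) following 48 h treatment. Cells had been plated at 500-1,000 per well and settled for 5 h beforehand.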
# [4] = qHTS of pediatric cancer cell lines to identify multiple opportunities for drug repurposing: Primary screen for BT-37 cells (AID 1347094)
# Procedure, shortened: (§1)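 Viability was measured as metabolically active cells after 48 hours of treatment, read by CellTiter-Glo luminescence. Compounds were tested at multiple final concentrations, giving concentration-response curves.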
# [5] = qHTS of pediatric cancer cell lines to identify multiple opportunities for drug repurposing: Primary screen for NB-EBc1 cells (AID 1347095)
# Procedure, shortened: as §1
# [6] = NS1 protein of Zika virus - qHTS assay to identify small molecule inhibitors in human HEK 293 cells (AID 1347053); further: nearly all actives have a fitted effect of over 55% in size
# Procedure, shortened: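 HEK 293 cells pretreated with compound for 1 h, then infected with ZIKV MR766 (MOI 0.5) for 24 h at 37 C. NS1 detected by TR-FRET with two anti-NS1 antibodies; normalized to uninfected (0%) and infected (100%) wells.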
# [7] = qHTS of pediatric cancer cell lines to identify multiple opportunities for drug repurposing: Primary screen for TC32 cells (AID 1347089); further: nearly all actives have a fitted effect of over 60% in size
# Procedure, shortened: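 Luminescent CellTiter-Glo read-out of metabolically active TC32 cells after 48 h compound exposure. Primary: MIPE 11-point, 0.78 nM–46 µM; NPC 8-point, 0.59 nM–46 µM. Confirmatory: 11-point dilutions.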
# [8] = qHTS of pediatric cancer cell lines to identify multiple opportunities for drug repurposing: Primary screen for DAOY cells (AID 1347090); further: nearly all actives have a fitted effect of over 55% in size
# Procedure, shortened: (§2)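 Viability measured as metabolically active cells via CellTiter-Glo luminescence following 48 hours of compound exposure, 11-point dilutions in confirmatory testing. 500-1,000 cells/well plated 5 hours before dosing; controls were DMSO and 2.3 µM bortezomib.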
# [9] = qHTS of pediatric cancer cell lines to identify multiple opportunities for drug repurposing: Primary screen for SJ-GBM2 cells (AID 1347091)
# Procedure, shortened: as §2
# Potency means the concentration at half of the fitted maximal effect.
Compound,"activity change, negative = cytotoxicity [1]",Potency [2],Potency [3],Potency [4],Potency [5],Potency [6],Potency [7],Potency [8],Potency [9],Potency [1]
CC(=O)c1c(C)c2cnc(Nc3ccc(N4CCNCC4)cn3)nc2n(C2CCCC2)c1=O,6.87% [at 5.11 µM],14.8 µM (active),20.9 µM (active),24.3 µM (active),20.9 µM (active),,,,,
CCC1=C[C@@H]2CN(C1)Cc1c([nH]c3ccccc13)[C@@](C(=O)OC)(c1cc3c(cc1OC)N(C)[C@@H]1[C@@](O)(C(=O)OC)[C@H](OC(C)=O)[C@]4(CC)C=CCN5CC[C@]31[C@@H]54)C2,,0.0093 µM (active),,0.0432 µM (active),0.235 µM (active),4.18 µM (active),0.104 µM (active),0.187 µM (active),0.0332 µM (active),
Cc1cc(CN2CCN(c3c(Br)cnc4nc(-c5ccc(N6CCN(C)CC6)cc5)[nH]c34)CC2)no1,,23.5 µM (active),1.18 µM (active),,2.35 µM (active),,,,5.9 µM (active),0.92 µM (active)
COc1cccc(-c2ccc(NC(=O)C3=C(C(=O)O)CCC3)c(F)c2)c1,,5.9 µM (active),1.32 µM (active),19.3 µM (active),,2.09 µM (active),,,11.8 µM (active),
Cc1cccc(C=NNc2cc(N3CCOCC3)nc(OCCc3ccccn3)n2)c1,,7.43 µM (active),,,1.32 µM (active),23.5 µM (active),,,1.32 µM (active),
